This note sets out measurements from PubChem BioAssay AID1347074 (Center for Chemical Genomics, University of Michigan, 2019).

The campaign covered roughly 47,000 compounds. About 2,800 (6%) were called active. Many of the other results were omitted from the sample, so actives are more common in it than they were. Values without a mark were called inactive. Rule as the data show it: active = z-score above about 3 (passing the limit was not always enough); inactive = the rest.

For this experiment, the target named is Endoribonuclease Dicer (Homo sapiens) (UniProt Q9UPY3). Briefly: inhibitors of Dicer pre-microRNA processing, primary screen, biochemical, cat-ELCCA, chemiluminescence (AID 1347074).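 Also: plate controls were vehicle for no effect and no enzyme for full effect; higher signal means more uncleaved substrate so more Dicer inhibition.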 The following applies: cat-ELCCA pre-miR-21 Dicer processing, at 25 µM, hits give high values.
Chain of Endoribonuclease Dicer (Homo sapiens) (Q9UPY3 whole entry, looked up): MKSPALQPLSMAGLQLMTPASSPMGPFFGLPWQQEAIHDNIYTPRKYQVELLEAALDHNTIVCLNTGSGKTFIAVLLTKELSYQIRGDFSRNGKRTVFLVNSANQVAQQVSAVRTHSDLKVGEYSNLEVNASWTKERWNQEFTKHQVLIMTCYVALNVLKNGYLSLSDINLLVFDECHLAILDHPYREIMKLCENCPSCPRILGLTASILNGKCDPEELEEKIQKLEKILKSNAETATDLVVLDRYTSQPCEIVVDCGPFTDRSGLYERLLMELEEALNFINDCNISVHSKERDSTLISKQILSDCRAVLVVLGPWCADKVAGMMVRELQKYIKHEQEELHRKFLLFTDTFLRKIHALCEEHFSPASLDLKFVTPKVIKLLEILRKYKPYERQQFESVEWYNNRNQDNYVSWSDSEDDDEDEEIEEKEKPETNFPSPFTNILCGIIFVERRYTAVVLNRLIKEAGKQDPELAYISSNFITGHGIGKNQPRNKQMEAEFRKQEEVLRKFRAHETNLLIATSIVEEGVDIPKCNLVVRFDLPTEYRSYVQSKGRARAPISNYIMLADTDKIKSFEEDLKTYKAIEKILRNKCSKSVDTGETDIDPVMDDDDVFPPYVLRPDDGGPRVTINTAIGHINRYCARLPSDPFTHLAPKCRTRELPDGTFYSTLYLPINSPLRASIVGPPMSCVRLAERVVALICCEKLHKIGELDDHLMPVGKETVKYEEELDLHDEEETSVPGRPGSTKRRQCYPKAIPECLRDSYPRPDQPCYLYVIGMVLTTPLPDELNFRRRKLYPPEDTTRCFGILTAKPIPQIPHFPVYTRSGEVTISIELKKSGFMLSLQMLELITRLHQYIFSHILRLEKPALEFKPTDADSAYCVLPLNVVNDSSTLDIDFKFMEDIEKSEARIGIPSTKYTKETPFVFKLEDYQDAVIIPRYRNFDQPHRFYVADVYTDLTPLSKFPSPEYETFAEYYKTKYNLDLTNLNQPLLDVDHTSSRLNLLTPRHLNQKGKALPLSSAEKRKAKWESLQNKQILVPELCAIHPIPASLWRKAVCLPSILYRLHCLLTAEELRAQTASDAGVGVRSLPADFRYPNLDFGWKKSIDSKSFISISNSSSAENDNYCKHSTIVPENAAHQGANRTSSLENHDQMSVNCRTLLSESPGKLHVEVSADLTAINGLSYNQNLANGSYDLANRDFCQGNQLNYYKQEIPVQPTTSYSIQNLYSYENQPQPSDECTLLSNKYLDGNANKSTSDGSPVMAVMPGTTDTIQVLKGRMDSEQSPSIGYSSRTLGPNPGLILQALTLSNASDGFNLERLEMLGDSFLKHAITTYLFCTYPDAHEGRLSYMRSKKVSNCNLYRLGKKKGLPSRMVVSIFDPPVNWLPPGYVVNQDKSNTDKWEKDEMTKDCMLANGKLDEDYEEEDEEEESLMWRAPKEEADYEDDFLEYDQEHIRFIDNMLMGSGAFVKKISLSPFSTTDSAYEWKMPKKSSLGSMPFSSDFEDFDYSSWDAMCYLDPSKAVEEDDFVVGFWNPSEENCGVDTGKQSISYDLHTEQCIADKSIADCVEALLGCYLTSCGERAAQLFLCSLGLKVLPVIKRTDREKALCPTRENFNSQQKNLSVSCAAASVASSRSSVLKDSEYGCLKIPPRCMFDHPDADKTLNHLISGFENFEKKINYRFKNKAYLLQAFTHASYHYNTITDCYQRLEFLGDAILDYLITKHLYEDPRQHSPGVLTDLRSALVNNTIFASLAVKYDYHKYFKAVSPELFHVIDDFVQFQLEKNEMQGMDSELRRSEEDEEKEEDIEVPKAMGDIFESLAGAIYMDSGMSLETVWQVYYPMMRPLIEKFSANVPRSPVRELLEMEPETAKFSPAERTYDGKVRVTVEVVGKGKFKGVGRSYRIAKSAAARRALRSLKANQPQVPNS
`COC(=O)c1ccc([C@@H]2Nc3ccc(F)cc3[C@@H]3C=CC[C@@H]32)cc1`: the z-score is 0.68.

With `CCOC(=O)N1CCc2c(sc3c2C(=O)NC(c2ccccc2F)N3)C1` (stereo not drawn), the z-score is 1.08. Take `CCOC(=O)C1=C(C)NC2=C(C(=O)c3ccccc32)C1c1cccc(F)c1` (stereo not drawn): the z-score is -1.25. With `O=C1CC(Cc2ccc(Cl)cc2)C(=O)N1c1ccccc1` (stereo not drawn), the z-score was 0.01. For the compound `CCn1c(CSc2nc(-c3ccc(Cl)cc3)cn2-c2ccc(C)cc2)n[nH]c1=S`, the z-score is 5.38 (active).

As to `COc1ccc(-c2cc(C(F)(F)F)nc(SCC(=O)NC3CC3)n2)cc1OC`, the z-score is -0.37.

For `O=C(CSc1nnc(-c2ccco2)c(-c2ccco2)n1)Nc1ccc(Br)cc1`, the z-score was -1.71. With `COc1ccc(CCNCC(O)Cn2ccc3ccccc32)cc1OC` (stereo not drawn) the figure was -0.31; with `Cc1cc(-c2ccccc2)n2nc(-c3ccccc3)cc2n1`, 0.87.

Turning to `Cc1ccc(Sc2nc3ccc(Cl)cc3s2)cc1`, the z-score is -1.81. With `CC1=C(C(=O)OCC2CCCO2)C(c2ccc(-c3ccccc3)cc2)C2=C(CCCC2=O)N1` (stereo not drawn) the figure was 1.9; with `Cc1c(C#N)c(NC(=O)c2ccc(Cl)cc2)n(CC2CC2)c1C`, 0.46; with `NC(=O)CN1C(=O)C(O)(CC(=O)c2ccc3c(c2)CCCC3)c2ccccc21` (stereo not drawn), -1.03. With `O=C(CC1(O)C(=O)Nc2ccccc21)c1ccc(F)cc1` (stereo not drawn) the figure was -0.42; with `COc1ccc(C2CC(=O)C3=C(C2)Nc2ccccc2NC3c2cccc(Cl)c2)cc1` (stereo not drawn), 2.07. Regarding `O=c1oc2ccccc2c2c1ncn2CCCN1CCOCC1`, the z-score was 0.33. To `CC(C)OC(=O)C1C(=O)CC(C)(O)C(C(=O)OC(C)C)C1c1ccc(O)cc1` (stereo not drawn) belongs -0.2.

Regarding `COC(=O)c1scc(C)c1NC(=O)C1=Cc2cc(Cl)ccc2OC1`, the z-score was -0.31. `Cc1ccc(-c2ccc3c4ccccc4c(C(=O)C(F)(F)F)c-3o2)cc1`: the z-score is -0.14.

Turning to `COc1ccc(-c2oc3ncnc(NCCCO)c3c2-c2ccc(OC)cc2)cc1`, the z-score is 0.89. As to `COc1ccc(-c2c(-c3ccccc3)oc3ncnc(N)c23)cc1`, the z-score was 4.1 (active). Consider `COc1ccccc1-c1coc2cc(OC(=O)c3ccccc3Cl)ccc2c1=O`, for which the z-score was 0.93. With `O=C(Nc1ccccc1)O/N=C1\CCSC1` the figure was 0.99. With `O=C(Oc1ccc(Br)cc1)c1cccnc1` the figure was 5.46 (active); with `Cc1ccc(C(=O)CC2(O)C(=O)N(CN3CCCCC3)c3ccc(Br)cc32)cc1` (stereo not drawn), 0.51; with `O=C1Nc2ccc(S(=O)(=O)Nc3ccc4oc(=O)sc4c3)c3cccc1c23`, 1.49. As for `O=C1c2ccccc2C(=O)N1CN1CCC(CCCC2CCN(CN3C(=O)c4ccccc4C3=O)CC2)CC1`, the z-score is 2.46. As for `Cn1c(C(=O)O)ccc1S(=O)(=O)N(Cc1ccccc1)Cc1ccccc1`, the z-score is -0.36.

With `O=C(NCc1ccccn1)C(=O)Nc1cccc(Br)c1`, the z-score was 1.05. As to `CC(=O)N1[C@@H](c2ccc(C)cc2)SC(C)(C)[C@@H]1C(=O)O`, the z-score is 4.5 (active). To `O=C(CSc1nc2ccccc2nc1N1CCCC1)N1CCN(c2ccccc2)CC1` belongs 1.57; to `O=C(NC(=S)Nc1nc(-c2ccc(Cl)cc2)cs1)C1CC1`, 1.34. In the case of `COc1ccc(CN2CCN(Cc3ccccc3OC)CC2)cc1Br`, the z-score was 3.53 (active).

On to `COc1ccc(O)c(C2=NN3C(C2)c2cccc(OC)c2OC3c2ccccc2)c1` (stereo not drawn), for which the z-score is 1.51. As for `COC(=O)c1cc(OC)c(OC)cc1N1C(=O)c2ccccc2C1=O`, the z-score was 0.34. To `CCCC1c2ccsc2CCN1C(=S)Nc1ccccc1C(=O)OC` (stereo not drawn) belongs -0.25; to `CC1=CC(C)(C)N(S(=O)(=O)c2ccc(C)cc2)c2cc3c(cc21)OCO3`, 3.26 (active). With `Cc1nn(-c2ccc(N3CCOCC3)nn2)c(=O)c2ccccc12` the figure was -0.81; with `c1ccc(NCc2ccc3c(c2)OCO3)nc1`, -1.56. To `Nc1c(C(=O)NNC(=S)Nc2ccccc2)cnn1-c1ccccc1` belongs 3.4 (active).

`COc1ccc(-c2nn3c(-c4ccccc4)nnc3s2)cc1OC`: the z-score was -0.95.

Regarding `Cc1ccc(C(=O)CSc2nnc(-c3ccccc3)n2C)cc1`, the z-score was 8.7. With `C=CCNC(=O)CSc1nc2c(c(C(F)(F)F)n1)CCc1ccccc1-2` the figure was 1.7; with `CCCC1CCc2c(sc(NC(=O)COc3ccc(Cl)cc3)c2C(N)=O)C1` (stereo not drawn), -0.31; with `O=C(O)C1CC(=O)N(c2cccc(Cl)c2)C1` (stereo not drawn), 8.4 (active). With `COc1cc(C(=O)NCC2CCCO2)c(OC)cc1C(=O)NCC1CCCO1` (stereo not drawn) the figure was 1.74. To `Fc1cccc(-c2nn3c(COc4ccccc4)nnc3s2)c1` belongs 0.92. Turning to `Cn1c(SCC(=O)Nc2cccc(C(F)(F)F)c2)nnc1SCC(=O)Nc1cccc(C(F)(F)F)c1`, the z-score was -0.05.

As to `Cc1ccc(S(=O)(=O)Nc2ccc(F)cc2NS(=O)(=O)c2ccc(C)cc2)cc1`, the z-score is 15.1 (active). With `O=[N+]([O-])c1cc(Br)cnc1Sc1n[nH]c(-c2cccs2)n1` the figure was -0.81; with `Fc1ccc(NC2=NCCN=C(Nc3ccc(F)cc3F)SS2)c(F)c1`, -0.47; with `CN(C)C(=O)Sc1nnc(C2CC2)n1-c1ccc(Cl)cc1`, 15.9. To `CCCCSc1nnc2c(n1)OC=Nc1ccc(Br)cc1-2` belongs 1.93. With `C=C1c2c(Cl)ccc(O)c2C(O)=C2C(=O)[C@]3(O)C(O)=C(C(N)=O)C(=O)[C@@H](N(C)C)[C@@H]3[C@@H](O)C12` (stereo partly drawn) the figure was 15.5 (active); with `O=C1C(=O)N(CCCN2CCOCC2)C(c2ccco2)/C1=C(\O)c1ccc(F)cc1` (stereo not drawn), 2.92; with `Oc1ccc(C2Nc3cccc4cccc(c34)N2)cc1`, 0.15.

`Cn1nc(-c2ccc(Cl)cc2)[nH]c1=O`: the z-score was -1.42.

Consider `CCc1ccccc1N1CC23C=CC(O2)C(C(=O)OC(C)C)C3C1=O` (stereo not drawn), for which the z-score was -0.64. With `Cc1ccc(/C(O)=C2\C(=O)C(=O)N(CCCN3CCOCC3)C2c2ccc(C)cc2)cc1` (stereo not drawn) the figure was 0.47. With `Cc1nc(-c2ccc(C(F)(F)F)cc2)[nH]c(=O)c1Oc1ccc(Cl)cc1Cl` the figure was 0.23; with `Cc1ccc(C2CC(c3cccc(C)c3)n3nc(N)nc3N2)cc1` (stereo not drawn), 0.14. Regarding `O=[N+]([O-])c1ccc(CC(O)N2CCN(c3nc4ccc(Cl)cc4s3)CC2)cc1` (stereo not drawn), the z-score is -0.91. With `Cc1ccc(-c2nnc(NCc3ccccc3)c3ccccc23)cc1S(=O)(=O)N1CCOCC1` the figure was 3.46 (active); with `Cc1cc(C)cc(Oc2coc3cc(OCC(=O)OC(C)C)ccc3c2=O)c1`, 0.93. To `CCN1C(=O)C2(/C(=C(/O)c3ccc(C)c(F)c3)C(=O)C(=O)N2CCCOC)c2ccccc21` (stereo not drawn) belongs -0.56. As to `O=C1CC(=O)CC(c2cccc(Cl)c2)C1`, the z-score was -0.3. With `CCn1nc(C)cc1-c1n[nH]c(=S)n1-c1ccccc1` the figure was -0.98. To `COc1ccc(O)c(C2=NN3C(C2)c2cc(Cl)ccc2OC3c2cccnc2)c1` (stereo not drawn) belongs -1.34. To `COc1cccc(-c2ccc(-c3noc(-c4cccc(OC)c4)n3)c(OC)n2)c1` belongs 0.01; to `COc1ccc(Cc2nc(-c3ccc(OC)cc3)no2)cc1`, 0.51; to `CCOC(=O)c1c(N)sc2c1CC(C)(C)OC2`, -0.32.

For the compound `O=C(O)CCc1nc2ccccc2[nH]c1=O`, the z-score was -2.59. Regarding `CCCCN1C(=O)C(c2c(C)[nH]n(-c3ccccc3)c2=O)(C(F)(F)F)C2=C1CC(C)(C)CC2=O` (stereo not drawn), the z-score is -2.96. For `CCCCSC1=C(C#N)C(=O)NC(C)S1` (stereo not drawn), the z-score is 1.98. To `O=C(O)CC(CC(=O)Oc1ccccc1N1CCCCC1)c1ccccc1` (stereo not drawn) belongs 4.46 (active). With `Cc1ccc(NC(=O)Nc2cc(-c3ccccc3)nn2C)cc1Cl` the figure was 0.04. To `Cc1nc2cc(CO)ccc2n1-c1ccccc1` belongs -1.15.

On to `O=C1C2=C(Nc3ccccc3S(=O)(=O)C2c2ccc(Cl)cc2)c2ccccc21` (stereo not drawn), for which the z-score is 5.21 (active).

Consider `CCN(CC)c1ccc(C2Nc3ccccc3-c3cc(C)nn32)c(O)c1` (stereo not drawn), for which the z-score was 0.47. With `Cc1nc2cc(NCc3ccccn3)ccc2n1C` the figure was 3.02 (active); with `CSc1ccc(C2C(C(=O)OCC3CCCO3)=C(C)NC3=C2C(=O)CC(C)(C)C3)cc1` (stereo not drawn), 0.6.

As to `Cc1c(Br)c([N+](=O)[O-])nn1CC(=O)NCCCn1ccnc1`, the z-score was -0.68. To `COCCOC(=O)C1=C(C)NC2=C(C(=O)CC(C)(C)C2)C1c1ccc(Br)cc1` (stereo not drawn) belongs -0.9. To `Brc1cccc(CN2CCN(Cc3cccnc3)CC2)c1` belongs 1.06. To `c1cc(CNCc2ccc3c(c2)OCO3)ccn1` belongs 3.21 (active).

Regarding `COC(=O)c1c(C)oc2ccc(NS(=O)(=O)c3cccc4cccnc34)cc12`, the z-score is 3.25 (active). With `CN1C(=O)C2(/C(=C(/O)c3ccc(Cl)cc3)C(=O)C(=O)N2CC2CCCO2)c2ccccc21` (stereo not drawn) the figure was 0.79; with `CCOC(=O)c1c(C)[nH]c(=O)c([N+](=O)[O-])c1O`, 0.2.

With `Cc1oc2ccc(NS(=O)(=O)c3ccc4c5c(cccc35)C(=O)N4)cc2c1C(=O)OC(C)C`, the z-score is 2.44. Take `COC(NC(=O)c1ccccc1)(C(F)(F)F)C(F)(F)F`: the z-score was -0.72.

On to `O=[N+]([O-])c1cc(-c2cnc3ccccc3n2)ccc1Sc1ccccn1`, for which the z-score was 15.7. To `N#Cc1sc(SCc2ccccc2)c2c1CC(c1ccccc1)CC2=O` (stereo not drawn) belongs 0.58. To `C1=CC2CC1CC2CN1CCN(Cc2c[nH]c3ccccc23)CC1` (stereo not drawn) belongs 4.79 (active); to `COc1cc(C2c3c(oc4ccc(F)cc4c3=O)C(=O)N2Cc2ccccc2)ccc1O` (stereo not drawn), 2.47. With `O=C(NNc1nc(-c2ccc(F)cc2)cs1)c1ccc(Cl)cc1` the figure was 5.33 (active); with `CC(C)C(=O)NNc1ncc(C(F)(F)F)cc1Cl`, 0.4; with `COc1ccc(COC(=O)C2=C(C)NC3=C(C(=O)CCC3)C2c2ccc(Br)cc2)cc1` (stereo not drawn), 0.32. As for `Cc1nc(-c2ccc(S(=O)(=O)N3CCCN(c4ncc(C(F)(F)F)cc4Cl)CC3)s2)cs1`, the z-score is -1.58. With `COC(=O)c1ccc(C2Nc3ccccc3NC3=C2C(=O)CC(c2ccccc2)C3)cc1` (stereo not drawn) the figure was 3.94 (active). To `CCOC(=O)C1=C(O)CSC1=Nc1ccc(F)cc1` belongs 2.03; to `NNC(=O)Cn1nnc(-c2cccc(Cl)c2Cl)n1`, 7.9.

Take `COc1ccccc1N1CCN(S(=O)(=O)c2ccc(Br)cc2)CC1`: the z-score is 1.29.

Take `Cc1nn2c3c(cnc2c1-c1ccc(F)cc1)C(=O)CC(c1cccc(Cl)c1)C3` (stereo not drawn): the z-score is 0.34.
